Drawing on the supplement of paper PMC6718421, this text covers animals for 28 compounds.

The structures appear in SMILES notation. ± gives the uncertainty stated by the source.

The test system of the assay is Caenorhabditis elegans N2 (wild type). As to the kind of experiment: animals with crystals or spheres in anterior pharynx; higher = more object (crystal/sphere) accumulation. As to conditions: 30 µM; 48 h; genotype: wild type N2; stage: L1 start. As for the experimental part:
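Synchronized wild-type (N2) C. elegans L1 larvae (50 per well) were incubated in liquid NGM with E. coli HB101 and 30 uM of each wactive for 48 h. Live worms were scored by DIC and polarized-light microscopy for birefringent crystals or non-birefringent spheres in the anterior pharynx. At least 3 biological replicates were run with at least 20 worms each; the value is the mean % of animals carrying objects.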
`Cc1ccc(-c2cnc(-c3ccncc3)o2)cc1` [wact-23] returned an animals of 0%.
As for `Ic1cccc(-c2nnc(-c3ccccc3)o2)c1` [wact-51], the figure is 51.5 ± 14%.
Next, `COc1ccc(C=Cc2ccccn2)cc1` [wact-622]: 0%; `CCCc1nc(-c2ccc(-c3ccc(F)cc3)cc2)no1` [wact-390]: 88.33 ± 0.88%.
As for `Brc1ccc(-c2nnc(-c3ccccc3)o2)cc1` [wact-425], the figure is 34.5 ± 9.2%.
The compound `c1csc(-c2cnc3ccccc3n2)c1` [wact-21] showed an animals of 0%.
Next, `O=C(Nc1ccc(I)cc1)c1ccco1` [wact-27]: 10 ± 8.3%.
Next, `O=C(Nc1ccc(-c2nc3ccccc3s2)cc1)c1ccccc1F` [wact-415]: 100%.
Consider `c1ccc(CSc2nnc(-c3ccccc3)o2)cc1` [wact-38], for which the animals came out at 95.5 ± 3%.
`Clc1ccc(-c2cn3ccsc3n2)cc1` [wact-1] had an animals of 0%.
As for `O=[N+]([O-])c1ccc(N2CCN(CC3CC4C=CC3C4)CC2)cc1` (stereo not drawn) [wact-46], the figure is 0%; as for `O=C(c1ccc(Br)cc1)N1CCN(c2ccc([N+](=O)[O-])cc2)CC1` [wact-381], 99.5 ± 0.5%; as for `COc1ccccc1CNC(=O)c1ccccc1I` [wact-402], 0%.
As for `O=C(NCCCCc1ccccc1)c1ccccc1F` [wact-400], the figure is 0%.
Next, `CCSc1nnc(-c2ccc(Cl)cc2Cl)o1` [wact-4]: 0%; `CCC1CCC(N2CCN(c3ccc([N+](=O)[O-])cc3)CC2)CC1` (stereo not drawn) [wact-6]: 3.24 ± 3%; `O=[N+]([O-])c1ccc(N2CCN(CC3CCCCC3)CC2)cc1` [wact-45]: 0%.
As for `Fc1ccc(-c2cn3ccsc3n2)cc1` [wact-433], the animals amounted to 0%.
Next, `C=CCSc1nnc(-c2ccc(Cl)cc2Cl)o1` [wact-5]: 0%; `Cc1ccccc1C(=O)NCCc1ccccc1` [wact-406]: 0%; `c1ccc(-c2noc(-c3cccs3)n2)cc1` [wact-7]: 0%.
As for `CCOc1ccc(-c2cnc3ccccc3n2)cc1` [wact-24], the figure is 69.5 ± 6.4%.
Take `O=[N+]([O-])c1ccc(CSc2ccc(Cl)cc2)cc1` [wact-3]: the animals was found to be 52.6 ± 13%.
Next, `O=[N+]([O-])c1ccc(N2CCN(CC3CC=CCC3)CC2)cc1` (stereo not drawn) [wact-47]: 0%.
As for `O=C(Nc1cccc(Cl)c1)N1CCN(c2ccc([N+](=O)[O-])cc2)CC1` [wact-31], the figure is 0%; as for `O=C1CC(N2CCN(c3ccc([N+](=O)[O-])cc3)CC2)C(=O)N1c1ccccc1F` (stereo not drawn) [wact-56], 0%; as for `O=[N+]([O-])c1ccc(-n2ccc3ccccc32)cc1` [wact-213], 40.3 ± 22%.
As for `c1ccc2nc(-c3nc4ccccc4o3)ccc2c1` [wact-40], the figure is 12.5 ± 2.8%.
